Measurements as given in PubChem BioAssay AID720541 (National Center for Advancing Translational Sciences (NCATS), 2013).
Values joined by “and” are separate entries in the source; they are usually repeats but may differ in a detail not shown here. Equal entries are not always repeated. Screen size: about 1,300 compounds; about 420 (32%) were called active. Another 32% or so got no clear call; they are omitted. The list shows a part of the results. Values without a mark were called inactive. Calls come from the whole dose curve; as a rule, active = well fitted inhibition curve with a large enough effect; inconclusive = small, poorly fitted or top-dose-only effect; inactive = no such curve, though single readings can be large or run the other way.

biological target: C-terminal-binding protein 1 (Homo sapiens) (UniProt Q13363); test: qHTS for Inhibitors of the Phosphatase Activity of Eya2: Carboxyl-terminal binding protein (CtBP) Counterscreen for Cherry-picked Compounds; conditions: purified protein-protein binding, AlphaScreen, 3 h; series mostly up to 46.1 µM; activity change, negative = inhibition: at the top concentration; note: nearly all actives have a fitted effect of over 65% in size
How it was run: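 AlphaScreen using 25 nM GST-E1A with 25 nM CtBP-6xHIS; compounds at 2.5 nM–46 uM final, 2 h at room temperature, then donor/acceptor beads (20 ug/mL) for 1 h in the dark. Signal normalized to E1A peptide inhibitor (maximum inhibition) and DMSO.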
% is set by controls: 0 for no effect and ±100 for the full control effect; potency is the fitted concentration of half-maximal effect.

SMILES | activity change, negative = inhibition | Potency
CCOc1ccc(NC(=O)COc2ccc3c(c2)CCC3)cc1OC | -0.283% | 
NC(=O)C1CCN(CC(=O)Nc2ccc3c(c2)OCO3)CC1 | 56.5% | 
CSc1ccc(/C=N/N2CCN(Cc3ccc(C)cc3C)CC2)cc1 | -36% | 
CC(=O)Oc1cccc2c1C(=O)C1CC=CC(OC(C)=O)C1C2=O (stereo not drawn) |  | 9.53 µM (active)
Oc1c(C(c2cccs2)N2CCN(c3ccccc3)CC2)sc2ncnn12 (stereo not drawn) |  | 19 µM (active)
CN(C)c1ccc(/C=C2\C=Cc3ccccc32)cc1[N+](=O)[O-] |  | 7.57 µM (active)
COc1ccc(N2CCN(C(=O)CCC(=O)N3CC(C)Oc4ccc(C)cc43)CC2)cc1 (stereo not drawn) | -26.2% | 
CC1CCCN(S(=O)(=O)c2ccc(C(=O)Nc3nnc(-c4ccco4)o3)cc2)C1 (stereo not drawn) | -45.9% | 
O=C(Oc1ccc(=O)n(-c2ccccc2)n1)c1ccc(F)cc1 | 7.08% | 
COc1cc(NC(=O)CN2C(=O)CSc3ccc(S(=O)(=O)N4CCCC4)cc32)cc(OC)c1 | -78.4% | 
O=C(CSc1ccc(-c2ccccn2)nn1)N1CCCC1 |  | 8.49 µM (active)
CN(CC(=O)Nc1cccc(F)c1)C(=O)c1ccc(COc2ccccc2)cc1 | 11.9% | 
O=C(CSc1ccc2nnc(-c3ccccn3)n2n1)Nc1ccccc1C(F)(F)F |  | 10.7 µM (active)
CN(C)c1ccc(C(CNS(=O)(=O)c2ccc(F)c(F)c2)c2c[nH]c3ccccc23)cc1 (stereo not drawn) | -19.8% | 
CCOc1ccccc1O[C@H](c1ccccc1)[C@H]1CNCCO1 | 6.74% | 
Nc1ccc(O)cc1 |  | 12 µM (active)
Cc1cc(C(=O)CSc2nc(N)cc(N)n2)c(C)n1C1CC1 | -28.9% | 
COc1cccc2c1C(=O)/C(=C/c1ccc(N(C)C)cc1)C2 |  | 4.78 µM (active)
CC(C)Nc1nnc(SCC(=O)Nc2ccc3c(c2)C(=O)c2ccccc2C3=O)s1 |  | 5.36 µM (active)
CCN1CCN(c2ncnc3scc(-c4ccc(C)cc4)c23)CC1 | -13.6% | 
CCC(C)Nc1nc(-c2ccccn2)nc2ccccc12 (stereo not drawn) |  | 9.53 µM (active)

SMILES | activity change, negative = inhibition | Potency
Cc1ccc(S(=O)(=O)N2c3ccccc3-c3c(ssc3=S)C2(C)C)cc1 |  | 15.1 µM (active)
O=[N+]([O-])c1ccccc1/C=C\C=N\N1CCN(c2ccccc2)CC1 | -82.1% | 
COC(=O)c1ccccc1NC1=C/C(=N\S(=O)(=O)c2cccs2)c2ccccc2C1=O |  | 1.69 µM (active)
COCCn1c(C)cc(C(=O)COC(=O)c2ccccc2Br)c1C | -24.1% | 
COc1cc(NS(=O)(=O)c2ccc(N/C=C\C(=O)c3ccc(OC)c(OC)c3)cc2)nc(OC)n1 |  | 8.49 µM (active)
Cc1cc(C)c2c(/C=C/c3ccc(N(C)C)cc3)ccnc2c1 |  | 13.5 µM (active)
O=c1[nH]c(/C=C\c2ccc(O)cc2)nc(O)c1[N+](=O)[O-] | -9.35% | 
O=C(Nc1ccc(F)cc1)c1nc[nH]c1C(=O)O |  | 7.57 µM (active)
CCOC(=O)c1cc(-c2ccc(N3CCOCC3)cc2)nn1-c1ccccc1C(=O)O | 1.17% | 
CN(C)C(CNC(=O)c1ccc2c(c1)S(=O)(=O)c1ccccc1C2=O)c1ccco1 (stereo not drawn) | -25.3% | 
Cc1ccc(C(=O)Oc2ccc3ccc(=O)oc3c2)cc1 | -3.56% | 
CCc1ccc2nc3nc(C)cc(C)c3c(N)c2c1 |  | 10.7 µM (active)
O=c1cc(Nc2ccc3c(c2)OCO3)[nH]c(=O)n1-c1ccc(Br)cc1 | -29.6% | 
O=C(Nc1nncs1)c1cc(-c2ccco2)nc2ccccc12 |  | 13.5 µM (active)
Cc1cc2nc(-c3ccco3)c(Cc3cccc(F)c3)n2c(C)c1Br | -24.9% | 
O=C(Cn1ccc(=O)[nH]c1=O)Nc1nccs1 | 2.11% | 
CCOc1ccc(C2C3=C(Nc4nc(N)[nH]c(=O)c42)c2ccccc2C3=O)cc1 (stereo not drawn) |  | 2.39 µM (active)
Cc1ccc(NC(=O)COc2ccc(S(=O)(=O)N3CCOCC3)cc2)cc1 | 1.7% | 
O=C(Nc1ccccc1Cl)N1CCN(c2ccc3nnc(-c4ccccc4)n3n2)CC1 |  | 5.36 µM (active)
COc1ccc(S(=O)(=O)c2c(O)c3ccc(C(=O)Nc4ccccc4F)cc3[nH]c2=O)cc1 |  | 0.757 µM (active)
Cc1ccccc1NC(=O)C1CCN(C(=O)N2CCOc3ccccc32)CC1 | -1.23% | 

SMILES | activity change, negative = inhibition | Potency
CCn1cc(C(=O)N[C@@H](C)C(=O)NCCCn2ccnc2)c(=O)c2cc3c(cc21)OCO3 | -1.17% | 
CCOC(=O)C1CCN(C2=C(NS(=O)(=O)c3ccc(Br)cc3)C(=O)c3ccccc3C2=O)CC1 |  | 5.36 µM (active)
CCN(CC)C(=O)c1ccc(-c2nnc(Nc3ccc(C(=O)NC)cc3)c3ccccc23)cc1 |  | 16.9 µM (active)
NC(=O)c1nc(C(=O)N2CCCCC2)c2ccccc2n1 | 4.22% | 
CCOC(=O)c1cc2c(N)c(C(=O)c3ccc(Br)cc3)sc2[nH]c1=O |  | 1.9 µM (active)
CCCNC(=O)C1(C)CCN(Cc2cccc(OC(=O)c3ccccc3)c2)C1 (stereo not drawn) | 7.18% | 
COc1ccc(NC(=O)c2cc(S(=O)(=O)N3CCc4ccccc43)cn2C)cc1OC | 4.75% | 
O=C(O)c1c2c(nc3ccc(S(=O)(=O)N4CCC(C(=O)NC5CCCC5)CC4)cc13)CCCCC2 | -4.44% | 
COc1ccc(Cl)cc1NC(=O)CCCn1c(=O)c2cccn2c2cccnc21 | -46.3% | 
COc1cc(OC)c(OC)cc1/C=C/c1nccc2ccccc12 |  | 7.57 µM (active)
Cc1nn2c(c1-c1ccccc1)NC1=C(C(=O)CCC1)C2c1ccccc1 (stereo not drawn) | 3.34% | 
COc1ccccc1-c1noc2c1C(=O)N(Cc1cn(-c3ccc(Cl)cc3)nn1)CC2 | -9.35% | 
Cc1cc2oc(C(=O)N(Cc3ccc(N(C)C)cc3)CC3CCCO3)c(C)c2cc1C (stereo not drawn) | -65.1% | 
CN(C)c1ccc(C2C=Cc3ccccc32)c2ccccc12 (stereo not drawn) |  | 9.53 µM (active)
CC(C)Cn1c(SC(C)C(=O)Nc2ccc(N3CCOCC3)cc2)nc2ccccc21 (stereo not drawn) | -22.3% | 
O=C(Nc1nc(-c2ccc(S(=O)(=O)N3CCOCC3)cc2)cs1)c1ccccc1 |  | 6.75 µM (active) and 7.57 µM (active)
COc1ccc(NC(=O)CN(C)C(=O)c2cccc(-n3cccc3)c2)cc1 | -28.7% | 
COC(=O)c1c(C)[nH]c(C(=O)C(C)OC(=O)C2CC(=O)N(c3ccc(C)cc3)C2)c1C (stereo not drawn) | -17.4% | 
O=C(COc1ccccc1/C=C1/NC(=O)NC1=O)Nc1ccccc1 | -22% | 
O=C1c2cccc(Sc3ccccc3)c2C(=O)c2c(Sc3ccccc3)cccc21 |  | 3.79 µM (active)
CN(C)c1ccc(/C=C2\C=Cc3ccccc32)cc1 |  | 8.49 µM (active)
